Bioassay records as filed in PubChem.
In the library only some 8% were active in any assay of this set; here they are far more common.
TSHR antag: blocks TSH signaling through the human TSH receptor | P16473 | TSHR-expressing cells, TSH-stimulated cAMP HTRF, 2 h; stronger effect = lower value | activity change, negative = inhibition, % at 11.5 µM | actives 0.2% (n = 330,000);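 active = activity change below a set negative limit, meaning inhibition stronger than a set level, cut at about -70% in these data; inconclusive = activity change between two set negative limits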
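Competitive HTRF cAMP read-out (cryptate anti-cAMP antibody, cAMP-d2; 30 min, room temperature) in freshly harvested TSHR cells. Compounds added before TSH at EC80 (4nM final), followed by 2 hours' incubation at 37 deg C.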
ELG1 repair inh: ELG1-dependent DNA repair inhibition | HEK293T ELG1-luciferase reporter, luminescence, 16 h; DNA damage induced by 5-fluorouridine | Potency, µM (highest dose often 46.1 µM), without a hit: at the top dose activity change, negative = inhibition, usual class: inhibitors | actives 2.3% (n = 330,000); also: potency is read from the fitted curve at half-maximal effect; nearly all actives have a fitted effect of over 55% in size
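Luminescence from the luciferase reporter, measured 30 min after ONE-Glo reagent at room temperature, was the read-out. Beforehand, 2,000 cells per well were exposed for 16 hr at 37 °C to 5-fluorouridine together with compound or vehicle.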
RORgamma inh: ROR gamma (mouse) transcription inhibition; Potency, µM (doses to about 53.6 µM), for inactives: at the top dose activity change, negative = inhibition, most hits filed as inhibitors; P51450; actives 5.4% (n = 310,000); Drosophila S2 Gal4-RORgamma UAS-luciferase reporter, 20 h; also: potency is read from the fitted curve at half-maximal effect; nearly all actives have a fitted effect of over 60% in size
Target sequence (P51450 whole entry, looked up, the tested form may be a part): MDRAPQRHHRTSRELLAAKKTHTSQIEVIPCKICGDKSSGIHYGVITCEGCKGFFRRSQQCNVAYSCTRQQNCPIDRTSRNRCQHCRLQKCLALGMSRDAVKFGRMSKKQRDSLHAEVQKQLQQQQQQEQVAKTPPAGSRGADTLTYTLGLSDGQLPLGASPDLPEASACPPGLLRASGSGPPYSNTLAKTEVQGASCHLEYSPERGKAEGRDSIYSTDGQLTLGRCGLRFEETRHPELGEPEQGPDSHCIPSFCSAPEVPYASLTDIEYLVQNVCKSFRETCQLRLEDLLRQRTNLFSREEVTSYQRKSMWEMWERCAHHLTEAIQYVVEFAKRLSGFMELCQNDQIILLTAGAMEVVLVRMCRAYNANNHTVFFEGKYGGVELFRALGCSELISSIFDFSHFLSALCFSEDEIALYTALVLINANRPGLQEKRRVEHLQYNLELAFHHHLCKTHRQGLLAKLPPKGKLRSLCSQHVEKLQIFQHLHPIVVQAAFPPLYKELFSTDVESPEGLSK
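Stable Schneider cell line, Gal4 DNA-binding domain fused to ROR gamma, UAS-luciferase. Cmpd 1 hr RT → CuSO4 700 uM final → 20 hr RT → luciferase reagent 10 min → luminescence.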
VP16 counter: counter-screen for ROR gamma inhibitors: Gal4-VP16 reporter | actives 3.5% (n = 310,000) | Drosophila S2 Gal4-VP16 UAS-luciferase, luminescence, 20 h | Potency, µM (top dose mostly 53.6 µM), without a hit: top-dose activity, negative = inhibition, actives largely listed as inhibitors;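 also: Gal4-VP16 expression switched on by copper sulfate through the metallothionein promoter; potency is read from the fitted curve at half-maximal effect; nearly all actives have a fitted effect of over 50% in size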
Coupling enz: coupling enzyme interference in Giardia aldolase counter-screen; coupling enzyme system counterscreen, AmpLite Red fluorescence; activity change, negative = inhibition, % at 58.2 µM, hits read low; actives 0.67% (n = 290,000); in the data active = activity change below about -30%
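Final compound at 57.5 uM, incubated 10 min at RT with coupling enzyme reagent (glyceraldehyde-3-phosphate), then 20 min with substrate and AmpLite Red detection. Fluorescence read at 525/598 nm; tests interference with the coupling assay, not aldolase inhibition.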
* marks the source's active call; other numbers are inactive results; ? = inconclusive; · = no result shown; [ ] = remark or other dose. Unless noted, calls follow the shape of the dose curve; as a rule, active = well fitted curve in the direction sought with a large enough effect; inconclusive = small, poorly fitted or top-dose-only effect, or another doubt; inactive = no such curve, though single readings can be large; an effect the other way counts as inactive or inconclusive. % is scaled to controls: 0 for no effect and ±100 for the full control effect.

SMILES	TSHR antag	ELG1 repair inh	RORgamma inh	VP16 counter	Coupling enz
CCCCOc1ccc(/C=N/NC(=O)c2csc(C)c2C)cc1	2	?	11µM*	?	-1
C/C(CC(=O)Nc1cccc(C(F)(F)F)c1)=N\NC(=O)c1cnccn1	-14	3%	26%	29%	-1
CCOc1cc(C)c(S(=O)(=O)NC2CCCCC2)cc1C	2	-19%	4%	11µM*	-8
O=C(Cc1cccs1)NNC(=S)NC(=O)c1ccco1	-12	?	7.9µM*	19%	1
COc1ccccc1C(=O)NC(=S)Nc1cccnc1Cl	-19	?	10µM*	?	-3
O=C(COc1ccc2c3c(c(=O)oc2c1)CCCC3)NCc1ccccn1	0	-18%	-2%	5%	·
CCCNC(=O)c1ccc(-c2nc3ccccc3s2)s1	-1	?	11µM*	?	1
Cc1ccc(S(=O)(=O)N(CC(=O)N2CCOCC2)c2ccc(C(C)C)cc2)cc1	7	30%	-19%	-3%	·
Cc1nn(CC(=O)N2CCN(c3ccc(Cl)cc3)CC2)c(=O)c2cccn12	12	-4%	24%	0%	1
COC(=O)C1=C(C)N(Cc2ccccc2)C(=S)N[C@H]1c1cccc(C(F)(F)F)c1	-8	6%	3.5µM*	10µM*	-4
Cc1ccc(NC(=S)N2CCN(Cc3ccccc3)CC2)cc1	1	5%	7.9µM*	-1%	0
CCN(CC)c1ccc(/C=C/C(=O)c2cccnc2)cc1	8	23µM*	6%	-5%	-1
CCOc1cccc2sc(Nc3nc4ccc(NC(C)=O)cc4s3)nc12	-16	?	3.5µM*	4µM*	1
Cc1ccc(S(=O)(=O)NC(C(=O)N2CCN(S(=O)(=O)c3cccc(F)c3)CC2)C(C)C)cc1 (stereo unspecified)	3	-3%	·	·	·
COC(=O)/C=C1\S/C(=N/N=C/c2ccco2)NC1=O	3	12%	7.1µM*	-16%[10 µM]	4
O=C1/C(=C/c2ccsc2)CC/C1=C\c1cccs1	-13	·	·	·	·
COc1ccc(NC(=O)c2cc(-c3cccc(OC)c3)on2)cc1	-11	?	-15%	-2%	0
O=C(NC(=S)Nc1ccccn1)c1cc(-c2ccccc2)nc2ccccc12	-13	?	0.4µM*	0.71µM*	-2
CCC(CC)COC(=O)C1=C(C)NC(=O)NC1c1cccc([N+](=O)[O-])c1 (stereo unspecified)	-4	-8%	?	?	1
O=c1oc(CCCO)cc2ccccc12	-3	?	·	·	·
C/C=C(/C)C(=O)O[C@H]1C[C@@]2(C)O[C@H]2[C@@H](OC(C)=O)C2(C)CC[C@@](O)(C(C)C)C12 (stereo partly specified)	·	·	20%	10%	0
CC(CCC(=O)O)C1CCC2C3C(=O)CC4CC(=O)CC[C@@]4(C)C3CC(=O)[C@]12C (stereo partly specified)	·	·	-17%	-7%	0
O=C1CC(C(=O)Nc2ccccc2)S/C(=N\NC(=O)c2ccccc2Cl)N1 (stereo unspecified)	-8	-1%	3.2µM*	5µM*	4
CC(C)c1ccc(N(CC(=O)NCCCN2CCOCC2)S(=O)(=O)c2ccccc2)cc1	-3	?	·	·	·
O=C1c2ccccc2C(=O)N1CCSC(=S)N1CCOCC1	-15	?	1%	-2%	2
SMILES	TSHR antag	ELG1 repair inh	RORgamma inh	VP16 counter	Coupling enz
c1ccc(-c2c3ccccc3nc3[nH]c4ccccc4c23)cc1	1	5%	11µM*	?	-7
CCOC(=O)N1CCN(C(=O)CSc2nc3c([nH]c4ccccc43)c(=O)n2C)CC1	19	2.6µM*	41%	-8%	-2
CN1CCc2cc3c(cc2[C@@H]1[C@@H]1C(=O)Oc2c1ccc1c2OCO1)OCO3	·	·	21%	0%	-5
O=C(c1ccco1)N1CCC2(CCN(Cc3ccccc3)CC2)CC1	·	·	-12%	3%	0
COc1cccc(CN(C)C(=O)CSCC(=O)Nc2cccc(C)c2)c1OC	-6	-14%	·	·	·
O=C(NCCc1ccc(Cl)cc1)C1COc2ccccc2O1 (stereo unspecified)	-2	6%	5%	-1%	-1
OCC1OC(n2cnc3c(Cl)nc(Cl)nc32)C(O)C1O (stereo unspecified)	·	·	13µM*	-4%	2
Cc1cc(NC(=O)c2c(F)cccc2Cl)n(-c2nc3ccccc3[nH]2)n1	19	21µM*	4.5µM*	7.1µM*	-3
COc1ccc(/C=C/C(=O)Nc2ccc3c(c2)CCC3)cc1OC	-5	-19%	?	4µM*	-1
CCOc1ccc(CCNC(=O)c2ccc3nc(N4CCOCC4)sc3c2)cc1OCC	4	23µM*	20%	16%	4
CCOC(=O)N1CCC(Nc2c(N3CCN(c4cccc(C(F)(F)F)c4)CC3)c(=O)c2=O)CC1	-4	18µM*	?	?	0
COc1cccc(NC(=S)N(Cc2ccco2)C(C)c2ccco2)c1 (stereo unspecified)	0	-10%	?	18µM*	-3
Cc1sc2ncnc(N3CCN(C(=O)c4ccco4)CC3)c2c1C	1	12µM*	?	-20%	5
CC1CCC(C(C)C)C(OC(=O)Cn2nnc3c(cnn3-c3ccccc3)c2=O)C1 (stereo unspecified)	6	16µM*	-2%	-13%	-3
Cn1c(NC(=O)c2ccc(Br)o2)cc(=O)n(C)c1=O	-4	2%	13µM*	3%	0
CCC(C)Nc1nnnc2c1sc1nc3c(cc12)COC(C)(C)C3 (stereo unspecified)	-1	23µM*	3%	0%	9
COc1cccc(NC(=S)N(CCCN2CCCC(C)C2)Cc2cccs2)c1 (stereo unspecified)	-2	-2%	-15%	5%	0
O=[N+]([O-])c1cc(C(F)(F)F)ccc1N1CCN(CCO)CC1	-9	7%	10%	-1%	3
CC1(C)Cc2c(sc3c2c(=N)n(Cc2ccco2)c(=O)n3Cc2ccccc2)CO1	0	12µM*	-39%	?	-2
